Source: the supplement of paper PMC12494721
Where a name gives a salt, the structure may show the parent alone.

What was measured:
Settings in all cases: incubation time: 27 h, anaerobic, 37 °C;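 for the amine columns active = adjusted P below 0.05 in both replicates with a change the same way and a mean fold change under 0.8 or over 1.25; inactive = the rest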
[1] = tested on: Clostridium sporogenes DSM 1664; assay: growth (OD595) fold change vs plate DMSO controls (fold change (ratio)); higher = more growth
Procedure, shortened: (§1)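 Each value is the mean of 2 biological replicates, and fold changes above 1.5 were set to NA. The underlying readings were taken at 595 nm from shaken anaerobic mGAM cultures in 96-well plates after 27 h at 37 °C. They were blank-subtracted, corrected for compound background using 20 µM compound solutions in water, and converted to OD with a calibration factor of 5. Growth is the fold change relative to the median of the plate DMSO controls.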

[2] = tested on: Escherichia coli IAI1; assay: as above
Procedure, shortened: as §1

[3] = tested on: Klebsiella aerogenes DSM 30053; assay: as above
Procedure, shortened: as §1

[4] = tested on: Ruminococcus gnavus DSM 108212; assay: as above
Procedure, shortened: as §1

[5] = tested on: Klebsiella aerogenes DSM 30053; assay: fold change of Histamine concentration vs plate DMSO controls (fold change (ratio)); higher = more amine produced, active = hit call of the paper (significant change in both replicates, either direction)
Procedure, shortened: (§2)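 Using LC–triple-quadrupole MS with dynamic MRM, amines were quantified against external calibration curves and corrected for drift within each batch. Samples were whole anaerobic mGAM cultures of four gut strains, grown 27 h at 37 °C from OD 0.1 before 1:1 dilution, extracted with cold acetonitrile/methanol containing 0.1% formic acid and centrifuged. Compounds were present at 20 µM final (sweeteners at 50 µM final). The numbers are fold changes versus plate DMSO controls, each the mean of 2 biological replicates.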

[6] = tested on: Clostridium sporogenes DSM 1664; assay: fold change of Tryptamine concentration vs plate DMSO controls (fold change (ratio)); higher = more amine produced, active = hit call of the paper (significant change in both replicates, either direction)
Procedure, shortened: as §2

[7] = tested on: Ruminococcus gnavus DSM 108212; assay: as above
Procedure, shortened: as §2

[8] = tested on: Escherichia coli IAI1; assay: fold change of Putrescine concentration vs plate DMSO controls (fold change (ratio)); higher = more amine produced, active = hit call of the paper (significant change in both replicates, either direction)
Procedure, shortened: as §2

[9] = tested on: Klebsiella aerogenes DSM 30053; assay: as above
Procedure, shortened: as §2

[10] = tested on: Escherichia coli IAI1; assay: fold change of Cadaverine concentration vs plate DMSO controls (fold change (ratio)); higher = more amine produced, active = hit call of the paper (significant change in both replicates, either direction)
Procedure, shortened: as §2

[11] = tested on: Klebsiella aerogenes DSM 30053; assay: as above
Procedure, shortened: as §2

[12] = tested on: Ruminococcus gnavus DSM 108212; assay: fold change of 2-Phenylethylamine concentration vs plate DMSO controls (fold change (ratio)); higher = more amine produced, active = hit call of the paper (significant change in both replicates, either direction)
Procedure, shortened: as §2

SMILES: CCCSc1nc(N[C@@H]2C[C@H]2c2ccc(F)c(F)c2)c2nnn([C@@H]3C[C@H](OCCO)[C@@H](O)[C@H]3O)c2n1 [Ticagrelor] (20 µM)
- growth [1]: 1.15
- growth [2]: 0.999
- growth [3]: 1.02
- growth [4]: 1.03
- fold change of Histamine concentration [5]: 0.977 (inactive)
- fold change of Tryptamine concentration [6]: 0.88 (inactive)
- fold change of Tryptamine concentration [7]: 0.748 (active)
- fold change of Putrescine concentration [8]: 1.04 (inactive)
- fold change of Putrescine concentration [9]: 1.04 (inactive)
- fold change of Cadaverine concentration [10]: 1.07 (inactive)
- fold change of Cadaverine concentration [11]: 1.01 (inactive)
- fold change of 2-Phenylethylamine concentration [12]: 0.802 (inactive)

SMILES: CN(C)CCc1c[nH]c2ccc(C[C@H]3COC(=O)N3)cc12 [Zolmitriptan] (20 µM)
- growth [1]: 1.04
- growth [2]: 1.06
- growth [3]: 1.01
- growth [4]: 0.975
- fold change of Histamine concentration [5]: 1.01 (inactive)
- fold change of Tryptamine concentration [6]: 1.04 (inactive)
- fold change of Tryptamine concentration [7]: 1.04 (inactive)
- fold change of Putrescine concentration [8]: 1.01 (inactive)
- fold change of Putrescine concentration [9]: 1.01 (inactive)
- fold change of Cadaverine concentration [10]: 1.01 (inactive)
- fold change of Cadaverine concentration [11]: 0.993 (inactive)
- fold change of 2-Phenylethylamine concentration [12]: 1.06 (inactive)

SMILES: CN(C)c1ccc2nc3ccc(=[N+](C)C)cc-3sc2c1 [Methylene blue] (20 µM)
- growth [1]: 0.774
- growth [2]: 0.466
- growth [3]: 0.42
- growth [4]: 0.00745
- fold change of Histamine concentration [5]: 0.942 (inactive)
- fold change of Tryptamine concentration [6]: 0.998 (inactive)
- fold change of Tryptamine concentration [7]: 1.02 (inactive)
- fold change of Putrescine concentration [8]: 0.965 (inactive)
- fold change of Putrescine concentration [9]: 0.928 (inactive)
- fold change of Cadaverine concentration [10]: 0.941 (inactive)
- fold change of Cadaverine concentration [11]: 0.989 (inactive)
- fold change of 2-Phenylethylamine concentration [12]: 1.09 (inactive)

SMILES: CN[C@H](CC(C)C)C(=O)N[C@H]1C(=O)N[C@@H](CC(N)=O)C(=O)N[C@H]2C(=O)N[C@H]3C(=O)N[C@H](C(=O)N[C@H](C(=O)O)c4cc(O)cc(O)c4-c4cc3ccc4O)[C@H](O)c3ccc(c(Cl)c3)Oc3cc2cc(c3O[C@@H]2O[C@H](CO)[C@@H](O)[C@H](O)[C@H]2O[C@H]2C[C@](C)(N)[C@H](O)[C@H](C)O2)Oc2ccc(cc2Cl)[C@H]1O [Vancomycin hydrochloride] (20 µM)
- growth [1]: 0
- growth [2]: 1.06
- growth [3]: 1.01
- growth [4]: 0.17
- fold change of Histamine concentration [5]: 1.07 (inactive)
- fold change of Tryptamine concentration [6]: 0.0328 (active)
- fold change of Tryptamine concentration [7]: 0.0491 (active)
- fold change of Putrescine concentration [8]: 1.01 (inactive)
- fold change of Putrescine concentration [9]: 1.04 (inactive)
- fold change of Cadaverine concentration [10]: 0.953 (inactive)
- fold change of Cadaverine concentration [11]: 0.998 (inactive)
- fold change of 2-Phenylethylamine concentration [12]: 0.0538 (active)

SMILES: CO/N=C(\C(=O)N[C@@H]1C(=O)N2C(C(=O)[O-])=C(C[n+]3cccc4c3CCC4)CS[C@H]12)c1csc(N)n1 [Cefpirome sulfate] (20 µM)
- growth [1]: 0.00168
- growth [2]: 0.00447
- growth [3]: 0.0713
- growth [4]: 0.108
- fold change of Histamine concentration [5]: 0.122 (active)
- fold change of Tryptamine concentration [6]: 0.0112 (active)
- fold change of Tryptamine concentration [7]: 0.0828 (active)
- fold change of Putrescine concentration [8]: 0.213 (active)
- fold change of Putrescine concentration [9]: 0.347 (active)
- fold change of Cadaverine concentration [10]: 0.645 (inactive)
- fold change of Cadaverine concentration [11]: 1.09 (inactive)
- fold change of 2-Phenylethylamine concentration [12]: 0.0627 (active)

SMILES: COc1ccc2cc([C@H](C)C(=O)O)ccc2c1 [(S)-Naproxen] (20 µM)
- growth [1]: 1.04
- growth [2]: 1.1
- growth [3]: 1.02
- growth [4]: 1.08
- fold change of Histamine concentration [5]: 1.04 (inactive)
- fold change of Tryptamine concentration [6]: 0.983 (inactive)
- fold change of Tryptamine concentration [7]: 0.969 (inactive)
- fold change of Putrescine concentration [8]: 1.06 (inactive)
- fold change of Putrescine concentration [9]: 0.977 (inactive)
- fold change of Cadaverine concentration [10]: 1 (inactive)
- fold change of Cadaverine concentration [11]: 0.988 (inactive)
- fold change of 2-Phenylethylamine concentration [12]: 0.899 (inactive)
